# Experimental data reported in PubChem BioAssay (NCATS).
# A number with no mark means an inactive call. Unless noted, calls follow the shape of the dose curve; as a rule, active = well fitted curve in the direction sought with a large enough effect; inconclusive = small, poorly fitted or top-dose-only effect, or another doubt; inactive = no such curve, though single readings can be large; an effect the other way counts as inactive or inconclusive. Inconclusive results are not listed.
# Tested on: not listed separately
# Assay: qHTS Assay for Modulators of Human Peripheral Myelin Protein 22 (PMP22) Expression/Activity (AID 1967; active = well fitted curve in the direction sought with a large enough effect in the signal ratio; the % refers to the signal ratio;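 also: 0% = untreated cells and 100% end not stated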)
# Details: Cell-based PMP22 reporter, dual-color luciferase ratio, 0% = compound-free control cells, mouse Pmp22 promoter in mouse Schwann cells; series mostly up to 115 µM; activity change (ratio): at the top concentration
# Outline: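 Mouse MSC80 Schwann cells carrying Pmp22 promoter–green click beetle luciferase plus EF-alpha–red luciferase control, dosed 24 h at 37 °C. Dual-filter luminescence, overlap-corrected; %Activity from green/red ratio normalised to untreated cells, concentration-response curves fitted.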
row,Compound,activity change (ratio) [%]
1,C=CC(N)CCC(=O)O (centres undefined),13.1
2,Cn1c(=O)c2[nH]c(-c3ccccc3)nc2n(C)c1=O,-5.08
3,CN1C2CCC1CC(OC(=O)C(O)c1ccccc1)C2 (centres undefined),2.02
4,CCCCCCCCCCCCCCCCCC(=O)NCC(COP(=O)([O-])OCC[N+](C)(C)C)OCC (centres undefined),-1.33
5,O=C(O)c1cc(=O)c2c(Cl)cc(Cl)cc2[nH]1,22.4
6,NCCSSCCN,2.38
7,CN1CCC[C@H]1c1cccnc1,3.26
8,COc1cc(C(O)CO)ccc1OS(=O)(=O)O (centres undefined),8.01
9,CCCCCCCCCCCCCCCCCCNC(=O)OCC(COP(=O)([O-])OCC[n+]1ccsc1)OC (centres undefined),12.6

# Molecular target: Ferritin light chain (Equus caballus) (UniProt P02791)
# Sequence (P02791 2-175 limits assumed): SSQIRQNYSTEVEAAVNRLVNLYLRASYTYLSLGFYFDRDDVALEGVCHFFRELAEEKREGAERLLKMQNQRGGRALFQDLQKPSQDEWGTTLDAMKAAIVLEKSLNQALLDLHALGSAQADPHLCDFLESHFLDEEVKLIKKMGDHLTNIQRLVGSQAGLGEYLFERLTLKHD
# Assay: qHTS Validation Assay for Identification of Novel General Anesthetics (AID 2323); also: % is scaled to controls: 0 for no effect and ±100 for the full control effect
# Details: horse apoferritin, anesthetic-site fluorescent probe displacement; series mostly up to 76.9 µM; activity change, negative = inhibition: at the top concentration
# Outline: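 Horse-spleen apoferritin (10 uM) in PBS with 50% saturated 1-aminoanthracene; compounds pin-transferred, 10 min at room temperature. Fluorescence read at 380/535 nm, normalized to free 1-AMA and 1-AMA/apoferritin values; four-parameter Hill fit.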
row,Compound,"activity change, negative = inhibition [%]"
1,O=c1[nH]c2cc(Cl)c(Cl)cc2[nH]c1=O,144
2,O=S(=O)(c1cccc2c(I)cccc12)N1CCCNCC1,-5.9
3,C=CC(N)CCC(=O)O (centres undefined),-3.02
4,NC(CCCP(=O)(O)O)C(=O)O (centres undefined),-4.68
5,Fc1cccc(/C=N/N=C/c2cccc(F)c2)c1,-10.7
6,Cn1c(=O)c2[nH]c(-c3ccccc3)nc2n(C)c1=O,322
7,CN1C2CCC1CC(OC(=O)C(O)c1ccccc1)C2 (centres undefined),-11.6
8,COc1cc2nc(N3CCN(C(=O)OCc4ccccc4)C(C(=O)NC(C)(C)C)C3)nc(N)c2cc1OC (centres undefined),5.57
9,O=C(O)c1cc(=O)c2c(Cl)cc(Cl)cc2[nH]1,11.7
10,NCCSSCCN,-4.32
11,CCCN(CC1CC1)c1nc(C)nc(Nc2c(Cl)cc(Cl)cc2Cl)c1Cl,73.2
12,OC[C@H]1O[C@@H](n2cnc3c(NC4CCCCC4)ncnc32)[C@H](O)[C@@H]1O,-10.6
13,CN1CCC[C@H]1c1cccnc1,-4.55
14,COc1cccc(OC)c1OCCNCC1COc2ccccc2O1 (centres undefined),-10.6
15,COc1cc(C(O)CO)ccc1OS(=O)(=O)O (centres undefined),-7.96
16,CN1CCc2cc(O)c(O)cc2C(c2ccccc2)C1 (centres undefined),-5.59

# Molecular target: ATP-dependent DNA helicase Q1 (Homo sapiens) (UniProt P46063)
# Sequence (P46063 whole entry, looked up): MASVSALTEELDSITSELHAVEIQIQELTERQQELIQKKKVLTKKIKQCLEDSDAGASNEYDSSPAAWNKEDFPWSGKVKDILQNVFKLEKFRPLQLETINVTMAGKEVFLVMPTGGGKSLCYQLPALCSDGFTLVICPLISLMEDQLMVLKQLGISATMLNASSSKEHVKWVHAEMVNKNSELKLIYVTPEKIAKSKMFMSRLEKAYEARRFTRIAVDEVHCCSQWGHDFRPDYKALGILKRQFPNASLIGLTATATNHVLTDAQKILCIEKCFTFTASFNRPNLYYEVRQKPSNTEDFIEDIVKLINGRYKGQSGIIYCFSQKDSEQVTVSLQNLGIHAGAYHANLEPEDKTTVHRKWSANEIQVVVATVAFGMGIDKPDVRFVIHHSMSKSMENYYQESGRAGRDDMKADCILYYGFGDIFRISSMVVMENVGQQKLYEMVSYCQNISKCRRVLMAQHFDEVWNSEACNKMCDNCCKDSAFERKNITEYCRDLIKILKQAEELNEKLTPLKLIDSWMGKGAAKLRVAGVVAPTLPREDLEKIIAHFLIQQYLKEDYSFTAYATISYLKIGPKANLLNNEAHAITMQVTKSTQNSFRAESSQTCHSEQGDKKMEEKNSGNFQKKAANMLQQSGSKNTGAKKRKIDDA
# Assay: qHTS Validation Assay for Inhibitors of RecQ-Like Dna Helicase 1 (RECQ1) (AID 2353);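 also: plate controls were DMSO vehicle for no effect and enzyme-free control for full effect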
# Details: recombinant RECQ1 helicase DNA unwinding assay; series mostly up to 25.6 µM; activity change, negative = inhibition: at the top concentration
# Outline: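 50 nM RECQ1T1 preincubated 15 min with compound in Tris pH 8.0 buffer with MgCl2, DTT, Tween-20 and 2.5 ug/ml poly(dI-dC); started with 200 nM TAMRA/BHQ-2 forked duplex and 2 mM ATP. Unwinding read as fluorescence (525/598 nm), two reads 2 h apart.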
row,Compound,"activity change, negative = inhibition [%]"
1,O=c1[nH]c2cc(Cl)c(Cl)cc2[nH]c1=O,-1.29
2,Oc1ccc(C2CNCc3sccc32)cc1O (centres undefined),-2.64
3,O=S(=O)(c1cccc2c(I)cccc12)N1CCCNCC1,3.46
4,C=CC(N)CCC(=O)O (centres undefined),-7.34
5,O=C(c1cc(O)c(O)c([N+](=O)[O-])c1)c1ccccc1F,-11.4
6,NC(CCCP(=O)(O)O)C(=O)O (centres undefined),0.0167
7,Fc1cccc(/C=N/N=C/c2cccc(F)c2)c1,0.215
8,Cn1c(=O)c2[nH]c(-c3ccccc3)nc2n(C)c1=O,3.28
9,CN1C2CCC1CC(OC(=O)C(O)c1ccccc1)C2 (centres undefined),1.03
10,O=c1[nH]c2ccccc2n1CCCN1CCN(C(c2ccccc2)c2ccccc2)CC1,-2.02
11,CCCCCCCCCCCCCCCCCC(=O)NCC(COP(=O)([O-])OCC[N+](C)(C)C)OCC (centres undefined),0.0884
12,COc1cc2nc(N3CCN(C(=O)OCc4ccccc4)C(C(=O)NC(C)(C)C)C3)nc(N)c2cc1OC (centres undefined),3.04
13,O=C(O)c1cc(=O)c2c(Cl)cc(Cl)cc2[nH]1,0.0705
14,NCCSSCCN,-4.89
15,CCCN(CC1CC1)c1nc(C)nc(Nc2c(Cl)cc(Cl)cc2Cl)c1Cl,-5.73
16,OC[C@H]1O[C@@H](n2cnc3c(NC4CCCCC4)ncnc32)[C@H](O)[C@@H]1O,-1.01
17,CN1CCC[C@H]1c1cccnc1,-3.05
18,COc1cccc(OC)c1OCCNCC1COc2ccccc2O1 (centres undefined),2.89
19,COc1cc(C(O)CO)ccc1OS(=O)(=O)O (centres undefined),-3.01
20,CCCCCCCCCCCCCCCCCCNC(=O)OCC(COP(=O)([O-])OCC[n+]1ccsc1)OC (centres undefined),-3.28
21,N[C@@H](CC(=O)O)C(=O)O,-1.35
22,CN1CCc2cc(O)c(O)cc2C(c2ccccc2)C1 (centres undefined),-0.77

# Molecular target: RecQ-like DNA helicase BLM (Homo sapiens) (UniProt P54132)
# Sequence (P54132 whole entry, looked up): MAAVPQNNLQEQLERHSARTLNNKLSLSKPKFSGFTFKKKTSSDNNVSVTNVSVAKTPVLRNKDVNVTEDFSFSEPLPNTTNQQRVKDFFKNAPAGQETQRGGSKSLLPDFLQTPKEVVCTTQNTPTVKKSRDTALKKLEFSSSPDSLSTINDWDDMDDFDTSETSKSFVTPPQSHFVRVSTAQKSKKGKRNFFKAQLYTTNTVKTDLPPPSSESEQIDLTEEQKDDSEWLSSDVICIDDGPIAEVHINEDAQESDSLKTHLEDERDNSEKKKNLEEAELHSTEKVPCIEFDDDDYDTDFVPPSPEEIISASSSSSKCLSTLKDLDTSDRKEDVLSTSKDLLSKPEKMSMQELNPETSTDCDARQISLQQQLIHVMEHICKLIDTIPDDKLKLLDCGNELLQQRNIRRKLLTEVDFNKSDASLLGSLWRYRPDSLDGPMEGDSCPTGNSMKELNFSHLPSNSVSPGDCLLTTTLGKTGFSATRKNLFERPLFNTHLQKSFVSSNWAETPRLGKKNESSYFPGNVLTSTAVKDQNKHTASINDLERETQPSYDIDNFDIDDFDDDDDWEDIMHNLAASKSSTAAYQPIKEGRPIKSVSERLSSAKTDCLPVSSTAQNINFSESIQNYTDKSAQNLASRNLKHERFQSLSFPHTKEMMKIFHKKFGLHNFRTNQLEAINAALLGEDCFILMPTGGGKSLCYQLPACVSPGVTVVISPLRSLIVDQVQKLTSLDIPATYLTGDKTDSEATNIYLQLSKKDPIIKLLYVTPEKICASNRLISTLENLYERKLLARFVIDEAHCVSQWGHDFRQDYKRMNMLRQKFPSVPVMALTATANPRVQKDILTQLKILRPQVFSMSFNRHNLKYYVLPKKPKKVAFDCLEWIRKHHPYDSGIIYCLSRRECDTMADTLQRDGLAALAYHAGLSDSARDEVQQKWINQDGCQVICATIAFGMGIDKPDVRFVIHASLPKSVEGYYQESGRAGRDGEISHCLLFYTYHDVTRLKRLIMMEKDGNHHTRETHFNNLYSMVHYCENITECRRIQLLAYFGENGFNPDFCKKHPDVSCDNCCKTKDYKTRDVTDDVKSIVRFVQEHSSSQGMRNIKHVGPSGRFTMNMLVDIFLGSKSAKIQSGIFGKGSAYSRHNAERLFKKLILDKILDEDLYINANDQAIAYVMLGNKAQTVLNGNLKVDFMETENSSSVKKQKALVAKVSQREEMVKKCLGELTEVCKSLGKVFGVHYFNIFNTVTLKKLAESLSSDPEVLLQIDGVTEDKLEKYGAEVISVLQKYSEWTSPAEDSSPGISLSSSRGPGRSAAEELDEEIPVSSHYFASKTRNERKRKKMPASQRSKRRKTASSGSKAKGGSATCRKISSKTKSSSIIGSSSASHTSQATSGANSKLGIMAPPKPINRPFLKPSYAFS
# Assay: qHTS Validation Assay for Inhibitors of Bloom's syndrome helicase (BLM) (AID 2364);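 also: plate controls were DMSO vehicle for no effect and enzyme-free control for full effect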
# Details: BLM helicase DNA unwinding, fluorescence, in vitro; series mostly up to 57.1 µM; activity change, negative = inhibition: at the top concentration
# Outline: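 BLM 50 nM in 25 mM Tris-HCl pH 8.0, 5 mM NaCl, 2 mM MgCl2, 1 mM DTT, 0.01% Tween-20, 2.5 ug/ml poly(dI-dC); 15 min cpd preinc, RT. Start: 200 nM forked DNA + 2 mM ATP (final). TAMRA read, 2 reads 2 h apart.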
row,Compound,"activity change, negative = inhibition [%]"
1,O=S(=O)(c1cccc2c(I)cccc12)N1CCCNCC1,-2.4
2,COc1cc2nc(N3CCN(C(=O)OCc4ccccc4)C(C(=O)NC(C)(C)C)C3)nc(N)c2cc1OC (centres undefined),-0.767
3,NCCSSCCN,-6.1
4,OC[C@H]1O[C@@H](n2cnc3c(NC4CCCCC4)ncnc32)[C@H](O)[C@@H]1O,-13.8
5,COc1cccc(OC)c1OCCNCC1COc2ccccc2O1 (centres undefined),-8.26
6,COc1cc(C(O)CO)ccc1OS(=O)(=O)O (centres undefined),-5.41

# Tested on: not listed separately
# Assay: Cytometric Cell-Based qHTS for Inhibitors of the mTORC1 Signaling Pathway in MEF (Tsc2-/-, p53-/-) Cells (AID 2660);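 also: percent of cells above a phospho-rpS6 to PI ratio cutoff in each well; plate controls were DMSO for no effect and rapamycin for full effect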
# Details: mTORC1 pathway cytometry; series mostly up to 38.3 µM; activity change, negative = inhibition: at the top concentration
# Outline: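 Tsc2-/-, p53-/- MEFs (empty vector) exposed to compound 24 h at 37 C, fixed, stained with Alexa-488 anti-phospho-rpS6 Ser235/236 and propidium iodide. Acumen laser scanning; phospho-S6/PI ratio thresholded against 7.5 nM rapamycin, reported as % positive cells.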
row,Compound,"activity change, negative = inhibition [%]"
1,O=S(=O)(c1cccc2c(I)cccc12)N1CCCNCC1,-3.06
2,C=CC(N)CCC(=O)O (centres undefined),3.76
3,O=C(c1cc(O)c(O)c([N+](=O)[O-])c1)c1ccccc1F,-8.87
4,NC(CCCP(=O)(O)O)C(=O)O (centres undefined),7.41
5,Fc1cccc(/C=N/N=C/c2cccc(F)c2)c1,4.34
6,Cn1c(=O)c2[nH]c(-c3ccccc3)nc2n(C)c1=O,-2.06
7,CN1C2CCC1CC(OC(=O)C(O)c1ccccc1)C2 (centres undefined),0.334
8,CCCCCCCCCCCCCCCCCC(=O)NCC(COP(=O)([O-])OCC[N+](C)(C)C)OCC (centres undefined),-19.8
9,COc1cc2nc(N3CCN(C(=O)OCc4ccccc4)C(C(=O)NC(C)(C)C)C3)nc(N)c2cc1OC (centres undefined),0.604
10,O=C(O)c1cc(=O)c2c(Cl)cc(Cl)cc2[nH]1,4.12
11,NCCSSCCN,6.11
12,OC[C@H]1O[C@@H](n2cnc3c(NC4CCCCC4)ncnc32)[C@H](O)[C@@H]1O,1.56
13,CN1CCC[C@H]1c1cccnc1,3.06
14,COc1cccc(OC)c1OCCNCC1COc2ccccc2O1 (centres undefined),0.0445
15,COc1cc(C(O)CO)ccc1OS(=O)(=O)O (centres undefined),-1.81
16,CN1CCc2cc(O)c(O)cc2C(c2ccccc2)C1 (centres undefined),-10.7
